Assay outcomes (PubChem)
VP16 counter: counter-screen for ROR gamma inhibitors: Gal4-VP16 reporter; Drosophila S2 Gal4-VP16 UAS-luciferase, luminescence, 20 h; Potency, µM (highest dose often 53.6 µM), most hits filed as inhibitors; 310,000 tested, 3.5% active; AID 2546;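 further: Gal4-VP16 expression switched on by copper sulfate through the metallothionein promoter; nearly all actives have a fitted effect of over 50% in size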
TDP1 cell CPT: growth inhibition of DT40 Tdp1-/-;hTDP1 cells with camptothecin (screen for TDP1 inhibitors); AID 686979; Potency, µM (doses to about 46.2 µM), most hits filed as inhibitors; chicken DT40 Tdp1-/-;hTDP1 cells + 20 nM CPT, ATP luminescence, 48 h; 420,000 tested, 12% active; further: nearly all actives have a fitted effect of over 55% in size
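Chicken DT40 Tdp1-/- cells complemented with human TDP1, 400 cells/well, exposed to compounds plus 20 nM camptothecin for at least 48 h at 37 C; viability read as ATP content by CellTiter-Glo luminescence.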
RORg inh: inhibitors of mouse ROR gamma transcriptional activity; 310,000 tested, 5.4% active; Drosophila S2 Gal4-RORgamma UAS-luciferase reporter, 20 h; Potency, µM (top dose mostly 53.6 µM), most hits filed as inhibitors; further: nearly all actives have a fitted effect of over 60% in size
Target sequence (P51450 whole entry, looked up, the tested form may be a part): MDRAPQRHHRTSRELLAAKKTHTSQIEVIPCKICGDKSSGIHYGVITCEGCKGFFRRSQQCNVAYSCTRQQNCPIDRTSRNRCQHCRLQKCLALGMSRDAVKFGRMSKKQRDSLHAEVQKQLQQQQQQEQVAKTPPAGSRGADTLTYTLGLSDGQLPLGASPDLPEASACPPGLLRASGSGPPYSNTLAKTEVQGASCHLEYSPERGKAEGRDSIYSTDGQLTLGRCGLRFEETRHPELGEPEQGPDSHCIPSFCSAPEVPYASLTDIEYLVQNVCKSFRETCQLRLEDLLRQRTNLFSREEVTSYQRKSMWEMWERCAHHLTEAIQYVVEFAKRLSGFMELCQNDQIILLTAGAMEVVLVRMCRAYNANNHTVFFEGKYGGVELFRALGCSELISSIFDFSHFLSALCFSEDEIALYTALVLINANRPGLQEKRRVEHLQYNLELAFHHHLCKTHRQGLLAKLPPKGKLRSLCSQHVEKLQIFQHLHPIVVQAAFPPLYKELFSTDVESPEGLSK
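Compounds are pin-transferred onto Drosophila Schneider cells expressing a copper-inducible Gal4–ROR gamma transactivation domain fusion. After 1 hr, copper sulfate is added to 700 uM final; luciferase is read 20 hr later.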
LDHA inh: inhibitors of human lactate dehydrogenase A; purified LDHA, NADH/diaphorase-resazurin fluorescence; stronger effect = lower value; P00338; activity change, % (values are at about 110 or 230 µM); 480,000 tested, 0.15% active; AID 1347041; in the data active means activity change below about -30%; inconclusive means mostly about -25% to -30%
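Remaining NADH was detected by diaphorase (0.133 mg/mL) converting 37 µM resazurin to fluorescent resorufin, read at 0 and 20 minutes. The preceding 5-minute room-temperature reaction used 2 nM LDHA, 0.2 mM sodium pyruvate and 0.06 mM NADH at pH 7.4.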
IL1B secr inh: inflammasome signaling inhibition, IL-1 beta readout | THP-1 LPS/ATP IL-1B secretion, AlphaLISA, 16 h; stronger effect = lower value | activity change, % at 57.5 µM | 360,000 tested, 4.7% active; in the data active means activity change below about -50%; inconclusive means mostly about -30% to -49%
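THP-1 cells pretreated 1 hr with compounds (up to 57.5 uM final), then stimulated with LPS (250 ng/mL final) plus ATP (1.25 mM final); secreted IL-1B measured by AlphaLISA after 16 hr, decreased signal indicating inhibition.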
DT40 TDP1 no CPT: qHTS for Inhibitors of human tyrosyl-DNA phosphodiesterase 1 (TDP1): qHTS in cells in absence of CPT | Potency, µM (highest dose often 46.2 µM), actives largely listed as inhibitors | DT40 Tdp1-/- hTDP1 cells, no CPT, ATP luminescence, 48 h | AID 686978, 2013 | 420,000 tested, 15% active; further: nearly all actives have a fitted effect of over 55% in size
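Stably hTDP1-transfected Tdp1-null chicken DT40 cells were treated with library compounds minus camptothecin and grown for at least 48 hr at 37 °C, after which cellular ATP was quantified by luminescence.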
Numbers stand for hits; 0 = inactive; ? = inconclusive; - = no result given; [ ] = another dose, or the depositor's remark. Sampled rows, rich in hits. Any-hit rate of the full collection: about 18%. Unless noted, the call rests on the fitted dose curve; in most records, active means well fitted curve in the direction sought with a large enough effect; inconclusive means small, poorly fitted or top-dose-only effect, or another doubt; inactive means no such curve, though single readings can be large; an effect the other way counts as inactive or inconclusive.

SMILES	VP16 counter	TDP1 cell CPT	RORg inh	LDHA inh	IL1B secr inh	DT40 TDP1 no CPT
Cc1ccc(-n2nnnc2SCC(=O)NCC2(N3CCCCC3)CCCCC2)c(C)c1	-	0	-	0	-57.3	0
Cc1ccc(CNC(=O)c2sc3ncnc(N(C)C4CCCCC4)c3c2C)cc1	-	?	-	0	-	26µM
O=C(CCc1nc2ccccc2c(=O)[nH]1)Nc1cccc(S(=O)(=O)N2CCCCC2)c1	-	?	-	0	0	20.6µM
Cc1ccccc1-c1nc(NCC2CC2)nc2ccsc12	-	23.1µM	-	0	0	?
O=C(O)c1ccc(N/N=C/C(Br)=C/c2ccccc2)cc1	10µM	5.8µM	8.91µM	0	0	7.31µM
CC(C)CC(NC(=O)c1ccccc1Cl)C(=O)O (stereo not drawn)	-	-	-	0	-	-
Cc1ccc(-c2nc(-c3ccc(C(C)(C)C)cc3)c(C)s2)cc1	-	-	-	0	-	-
Cc1ccc(NS(=O)(=O)N2CCOCC2)cc1Cl	0	0	0.35µM	0	0	0
O=S1(=O)C=C(Sc2nc3cc(Cl)ccc3o2)c2ccccc21	2.5µM	0.58µM	5.6µM	0	-119	0.46µM
COc1ccc(Cl)cc1NC(=O)CSC1=Nc2ccccc2C2=NC(CCC(=O)NCc3ccc(F)cc3)C(=O)N12 (stereo not drawn)	-	23µM	-	0	-	16µM
CCCOc1ccc2oc(=O)c3c(c2c1)CCCN3C(=O)CN1CCc2ccccc2C1	0	?	0[10 µM]	0	0	23.1µM
NC(=O)SCC(=O)Nc1ccc(Cl)c(Cl)c1	?	9.2µM	?	0	-102.8	23.1µM
O=C1CCN(Cc2ccccc2)CCN1CCOc1ccccc1	0	21µM	?	0	0	16µM
Fc1ccc(-c2nc3n(n2)Cc2ccccc2-3)cc1	?	0	0	0	0	?
C#CCNC(=O)NC(CCC)c1ccccc1 (stereo not drawn)	-	-	-	0	-	-
Cc1ccc(-n2c(SCc3ccc(C#N)cc3)nnc2-c2ccccn2)cc1	0	0	0	0	0	0
CCOc1ccccc1-c1c2cc(O)c(=O)cc-2oc2cc(O)c(O)cc12	18µM	23µM	?	0	0	?
Cc1ccc(C(=O)NC(C#N)=C(Cl)Cl)cc1	10µM	?	8.9µM	0	-103	2.3µM
COc1ccc(Oc2c(C)oc3c(CN4CCOCC4)c(O)ccc3c2=O)cc1	0	0	0	0	0	0
O=C1CCCC2=C1C(c1cccs1)CC(=O)N2c1ccc(C(F)(F)F)cc1 (stereo not drawn)	-	-	-	0	-	-
CCn1c(=O)c2cc(C(=O)Nc3cc(C)on3)sc2c2ccccc21	0	0	0	0	?	?
O=C(Nc1ccccc1N1CCN(C(=O)c2ccc(Cl)cc2)CC1)c1cc2ccccc2o1	0	25.9µM	0	0	0	?
CCN(CC)C(=O)C1=C(C)N(Cc2ccc(C(C)(C)C)cc2)C(=O)C(CC(=O)NCCN2CCOCC2)C1 (stereo not drawn)	-	0	-	0	0	0
C[C@]12CCC3c4ccc(O)cc4CCC3C1CC/C2=N\N (stereo partly drawn)	-	0	-	0	0	?
O=C(N/N=C/c1ccsc1)c1ccc(-c2ccccc2)cc1	-	-	-	0	-	-
SMILES	VP16 counter	TDP1 cell CPT	RORg inh	LDHA inh	IL1B secr inh	DT40 TDP1 no CPT
CCOC(=O)c1ccc(NC(=O)CN2C(=O)NC3(CCCCCC3)C2=O)cc1	0	?	?	0	0	?
CCn1nc(C(=O)Nc2nc(C)c(C(C)=O)s2)c2ccccc2c1=O	-	-	-	0	-	-
Cc1noc(/C=C/N(C)C)c1S(=O)(=O)N1CCCC(C(=O)NCCC2=CCCCC2)C1 (stereo not drawn)	0	21µM	0	0	0	16µM
Cc1cccc(OCc2nnc(SCC(=O)N3c4ccccc4CC3C)n2C)c1C (stereo not drawn)	14µM	?	?	0	0	?
Cc1cccc(N2CCN(C(=O)C3CCN(S(=O)(=O)c4cccnc4)CC3)CC2)c1C	0	18µM	0	0	0	16µM
CCCCCCn1cc(C(=O)O)c(=O)c2cc(F)c(N3CCN(C)CC3)cc21	0	16.4µM	0	0	0	18.4µM
CCCCNC(=S)Nc1ccc2nc(N3CCN(CC)CC3)cc(C)c2c1	0	23.1µM	0	0	?	23.1µM
Cc1ccc(Cl)cc1N1CCN(C(=O)c2c(C)oc3ncnc(N4CCCCC4)c23)CC1	-	9.2µM	-	0	-	6.5µM
C[C@H]1CN([C@@H](C)CO)S(=O)(=O)c2ccc(C#Cc3cccnc3)cc2O[C@@H]1CN(C)C(=O)Nc1ccc2c(c1)OCO2	-	?	-	0	0	23.1µM
COc1ccc(C(=O)NNC(=O)C(=O)Nc2ccc(C)cc2)cc1	0	0	0	0	0	?
Cc1c(Cl)cccc1NC(=S)NNS(=O)(=O)c1ccc([N+](=O)[O-])cc1	7.1µM	0	4.5µM	0	0	0
CC(C)C(=O)NC(Nc1ccc(Br)cc1)C(Cl)(Cl)Cl (stereo not drawn)	-	-	-	0	-	-
Cc1ccc(C(=O)N/C(=C\c2cccnc2)c2nc3ccccc3[nH]2)cc1	0	?	0	0	0	?
CC[C@]12c3[nH]c4cc(-c5ccco5)ccc4c3CCN1C(=O)[C@@H](CC(=O)NCCC1=CCCCC1)C[C@@H]2C(=O)N1CCN(C(=O)c2ccco2)CC1	-	21µM	-	0	-64	18µM
Cc1sc(NC(=O)/C=C/c2ccc3c(c2)OCO3)nc1-c1ccccc1	0	15µM	0	0	0	16µM
Cc1ccc(S(=O)(=O)Nc2cccc(-c3ccc4nncn4n3)c2)cc1	-	1.84µM	-	0	0	2.31µM
COc1ccccc1Nc1nnc(C)c(=O)[nH]1	0	0	0	0	0	0
COc1ccc2c(c1)C=C(CN1CCN(Cc3ccccc3C)C(CCO)C1)CO2 (stereo not drawn)	0	0	0	0	?	?
CC1CCC2(CC1)N=C(c1ccc(Cl)c(Cl)c1)C(=S)N2 (stereo not drawn)	-	-	-	0	-	-
O=[N+]([O-])c1cc(S(=O)(=O)Nc2cccc(Cl)c2)ccc1N/N=C/c1ccc(F)cc1	-	-	-	0	-	-
Cc1ccc(NS(=O)(=O)c2cccc(Cl)c2)cc1C	-	-	-	0	-	-
COc1ccccc1OCC(=O)N1CCCC(Nc2ccc(C)c(C)c2)C1 (stereo not drawn)	0	?	0	0	0	0
NC(=O)c1ccccc1N=Cc1ccccc1O	-	-	-	0	-	-
NC(=O)c1ccc(CN(C2CC2)S(=O)(=O)c2cccc3nsnc23)cc1	-	-	-	0	-	-
COc1ccccc1C1c2ccc3ccccc3c2Oc2ncn(CCCO)c(=N)c21 (stereo not drawn)	0	23µM	0	0	-97	23µM
CCOc1ccc(N(C)S(=O)(=O)c2ccc(-c3cc(C)no3)s2)cc1	0	3.7µM	?	0	0	4.1µM
CCOc1ccc(NC(=S)Nc2ccc(OC(F)(F)F)cc2)cc1	?	0	?	0	0	0
COC(=O)CC(NC(=O)c1ccc(CS(C)(=O)=O)cc1)c1ccc(C)cc1 (stereo not drawn)	-	-	-	0	-	-
COc1ccc(NC(=O)C2CCCN(C(=O)c3ccc(Cl)cc3)C2)cc1Cl (stereo not drawn)	-	21µM	-	0	?	18µM
Cc1ccsc1C(=O)N(Cc1ccccn1)C1CC1	-	-	-	0	-	-
